# TROY signal inh: TROY signaling inhibition; Q293 LMP1-TROYcd NF-kB luciferase reporter, 4 h; inhibition, % at 10 µM; 360,000 compounds, 0.98% hits; AID 1347056;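 active = compounds whose plate-normalised and pattern-corrected inhibition of the luciferase reporter signal at the single screening dose is 50% or more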
# CF NFkB inh: blocks PAF-induced NF-kB reporter in cystic fibrosis cells; inhibition, % at 5 µM; AID 588850; KKLEB NF-kB-GFP reporter, GFP fluorescence overnight; 360,000 compounds, 0.86% hits;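 active = at least 50% inhibition at 5 µM, scaled per plate between neutral and stimulator controls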;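 note: PAF is a Pseudomonas aeruginosa culture filtrate used as stimulus; plate controls were PAF-stimulated DMSO wells for no effect and unstimulated DMSO wells for full effect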
# KKLEB tox: CF airway cell cytotoxicity counter-screen; 360,000 compounds, 0.36% hits; KKLEB CF airway cells viability, ATPlite luminescence, overnight; hits give low values; cells stimulated with P. aeruginosa culture filtrate; AID 602141; activity change (cytotoxicity), % at 5 µM;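 active = corrected activity change at or below -50% at 5 µM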
# Peg3 promoter: reduces Peg3 promoter-driven luciferase expression in HeLa; 360,000 compounds, 1.7% hits; AID 588405; inhibition, % at 20 µM; HeLa PEG-Prom luciferase reporter, luminescence, overnight;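 active = inhibition of at least 50% at 20 µM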
# TWEAK Fn14 block: blocks TWEAK-Fn14 interaction in a reporter cell assay; 360,000 compounds, 2% hits; inhibition, % at 10 µM; TWEAK-stimulated Fn14 reporter cells, luciferase luminescence, 8 h; in the data active = inhibition above about 50%
# HIF-2a inh: HIF-2a inhibition; 786-0 RCC cells HIF-2a reporter, luciferase luminescence, overnight; inhibition, % at 18.8 µM; 360,000 compounds, 0.72% hits;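 active = inhibition of the luminescence signal of 40% or more relative to plate controls, in a single-dose primary screen at 18.75 µM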
# Active calls of the source: *; nt = not tested or not shown. A selection: hits, their analogues and other compounds. The true share with any hit is near 4%.
SMILES,TROY signal inh,CF NFkB inh,KKLEB tox,Peg3 promoter,TWEAK Fn14 block,HIF-2a inh
CN(C(=O)COC(=O)c1ccc(C(C)(C)C)cc1)C1CCS(=O)(=O)C1 (stereo not drawn),-14,-12,13,-10,11,2
O=C(N[C@H]1C/C=C\C[C@@H](CC(=O)N(CCO)Cc2ccccc2)C(=O)NC[C@H](c2ccccc2)OC1=O)OCC1c2ccccc2-c2ccccc21,21,-9,-7,75*,51*,10
O=C(c1ccccc1)c1ccc(OCCCCN2CCCCC2)cc1,-14,-4,3,-4,70*,4
CC1CN(C(=O)c2ccc(Br)c(S(=O)(=O)N3CCOCC3)c2)CC(C)O1 (stereo not drawn),-10,13,1,19,-4,9
CCc1c(C)sc(NC(=O)c2cc(-c3cc(OC)ccc3OC)on2)c1C#N,1,40,-70*,12,-39,16
COc1ccc(/C=C2/SC(=S)N(CCC(=O)O)C2=O)cc1,39,10,0,19,85*,85*
CCCc1cc(=O)oc2c(C)c(OCC(=O)Nc3cccnc3)ccc12,16,3,3,-18,-11,-28
CCc1ccccc1OCCCN1CCCC1,-3,-26,5,9,59*,20
CN(C)C(=S)Oc1ccccc1C1SCCS1,-8,-37,8,0,7,-12
CCN(CC)c1ccc(/C=N/NC(=O)c2nnn(-c3nonc3N)c2C(C)C)c(O)c1,11,41,-26,53*,-10,1
Nc1c(-c2ccccc2)cnn1-c1ccc(C(=O)O)cc1,-29,6,3,-83,54*,-81
O=S(=O)(NN=Cc1ccc(O)cc1O)c1cc(Cl)c(Cl)cc1Cl,-50,-25,12,-22,-17,10
Cc1cc(Cl)ccc1OCC(O)CNCCc1ccc(S(N)(=O)=O)cc1 (stereo not drawn),0,16,2,26,-1,25
CCCC(=O)N1CCN(c2ccc(NC(=O)c3cccs3)cc2Cl)CC1,-7,16,11,0,-8,-6
COc1ccc(S(=O)(=O)NCC2CCCO2)c(Cl)c1Cl (stereo not drawn),1,-4,19,10,3,13
Cc1cc(N2CCC(C)CC2)n2nc(C)c(-c3ccccc3)c2n1,-12,-10,-8,-20,-10,-92
O=C(Nc1ccc(F)cc1)C1CCN(C(=O)c2ccc(F)cc2)CC1,-7,2,12,-2,6,13
CCOc1cc2c3c(c1)C(C)=CC(C)(C)N3C(=O)C2=O,15,29,-3,17,20,14
O=C(Nc1cccc(-n2cnnn2)c1)c1ccoc1COc1ccc(Cl)cc1,17,-8,16,13,-13,5
O=c1c2ccccc2nc(/C=C/c2cc(Br)ccc2O)n1CCCO,12,27,-15,46,69*,36
Cc1cccc(NC(=S)N(CCN2CCOCC2)Cc2cc3cc4c(cc3[nH]c2=O)OCCO4)c1,73*,-10,-2,28,67*,8
Cn1c(=O)c2ncn(CC(=O)Nc3cccc(-c4nc5ccccc5s4)c3)c2n(C)c1=O,36,-29,4,-147,67*,-389
Cc1csc(N=Nc2ccc(N(C)C)cc2)[n+]1[O-],75*,-22,-10,18,86*,5
Cc1nc2[nH]c(=S)[nH]c2cc1Br,12,-2,4,9,1,13
O=C1/C(=C/N(C(=O)c2ccco2)c2ccc(Br)cc2)Sc2ccccc21,65*,-14,-10,-62,87*,-47
SMILES,TROY signal inh,CF NFkB inh,KKLEB tox,Peg3 promoter,TWEAK Fn14 block,HIF-2a inh
Cc1cc(NC(=O)c2ccccc2)nc2c1c(=O)oc1ccccc12,-14,-45,4,15,5,-13
CC(C)CC(NC(=O)C1CCC(C)CC1)C(=O)Nc1ccc2c(c1)OCCO2 (stereo not drawn),31,-17,11,-74,68*,-28
COCCn1c(SCC(=O)c2ccc3c(c2)OCCO3)nnc1-c1ccoc1C,15,10,-1,-3,10,-5
C=C(C)Cn1c2ccc(NC(=O)NCc3ccccc3)cc2c(=O)n1C,-40,17,-13,-20,-7,-23
COc1ccc(-c2nc(-c3ccc(NC(=O)c4ccc(Br)o4)cc3)no2)cc1OC,-57,-4,-6,54*,-115,-166
Nc1ncnc2oc(-c3ccco3)c(-c3ccco3)c12,-6,53*,-23,40,76*,-16
CC(=O)c1c(C)nn(-c2ccccc2)c1C,-4,-11,-9,3,3,23
COc1cccc(/C(O)=C/c2nc3ccc(C(=O)NCCc4ccc(Cl)cc4)cc3[nH]c2=O)c1,-23,5,-28,55*,19,5
CCCn1c(N)c(N2CCCCC2)c(=O)n(CC(=O)Nc2ccccc2C(F)(F)F)c1=O,-2,10,-12,16,7,8
C[C@H](CO)N1C[C@H](C)[C@@H](CN(C)S(=O)(=O)c2ccccc2)Oc2ccc(NC(=O)Nc3ccc(C(F)(F)F)cc3)cc2C1=O,36,24,-8,24,61*,-10
Cc1ccc(S(=O)(=O)N2[C@@H](c3ccc(C(C)(C)C)cc3)C(C(=O)O)=CC[C@H]2c2ccc(Cl)cc2)cc1,88*,25,-7,25,89*,13
COc1cccc(C(C)(O)c2nc(-c3cc(F)cc(F)c3)cs2)c1 (stereo not drawn),31,46,-5,-1,54*,14
CSc1cc(-c2ccccc2)n(Cc2c(Cl)cccc2Cl)c(=O)c1C#N,17,24,-33,20,35,17
N#Cc1ccc(CSc2nnc(Cc3cccs3)n2Cc2ccco2)cc1,nt,6,3,-2,76*,16
OC(CCN1CCCC1)(c1ccccc1)C1CCCCC1 (stereo not drawn),-5,-12,14,-15,5,-13
CC(=O)Nc1cccc(-c2ccnc3c2CC(C)(C(=O)Nc2ccc(C(C)C)cc2)O3)c1 (stereo not drawn),14,1,-11,52*,28,24
Clc1cccc(-c2cc3nc4c(c(N5CCOCC5)n3n2)CCCC4)c1,28,18,-11,-212,6,-80
CCOc1ccc(/C=C2/C(=O)N(c3ccc(OC)cc3)C(=S)N2CC(=O)OC)cc1OCC,-11,-10,-40,15,-35,24

# Screening results as filed in PubChem.
